Experiment [1] has as its system Zika virus NS2B-NS3 protease (unlinked complex). Kind of experiment: Primary screen GU Rhodamine qHTS for Zika virus inhibitors: Unlinked NS2B-NS3 protease assay (AID 1347159). Also: nearly all actives have a fitted effect of over 60% in size. Also: potency is read from the fitted curve at half-maximal effect. The note with it: Recombinant ZIKV NS2B-NS3 protease, Rhodamine110 substrate fluorescence; series mostly up to 107 µM. Summed up: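 Percent inhibition came from the 15-min rise in Rhodamine110 fluorescence (1.5 microM substrate, ~15% conversion), normalized to no-inhibitor and no-enzyme wells and Hill-fitted. Unlinked protease, 25 nM, pH 8.0 Tris buffer; compounds up to 114 microM, 15-min preincubation.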
A general note: qHTS replaces the single test concentration by a dilution series.

In experiment [2] the test system is Zika virus NS2B-NS3 protease (linked construct). Kind of experiment: Primary screen NINDS Rhodamine qHTS for Zika virus inhibitors (AID 1347160). Also: nearly all actives have a fitted effect of over 55% in size. Also: potency is read from the fitted curve at half-maximal effect. The note with it: purified NS2B-NS3 protease, Rhodamine110 substrate fluorescence; series mostly up to 33.1 µM. An outline of the steps:
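Rhodamine110-peptide cleavage (1.5 µM substrate) by 25 nM linked NS2B-NS3 enzyme at pH 8.0 (Tris, Tween 20), after 15 min RT preincubation with compounds; 15-min fluorescence change normalized to controls and Hill-fitted.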

A short description of experiment [3]: OV-KATE Cancer Cell Toxicity qHTS against the NCATS CANVASS Library (AID 1347345). The note with it: OV-KATE cells viability, CellTiter-Glo luminescence, 72 h; series mostly up to 38.3 µM. Summed up:
(§1)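 Quantitative HTS format: an 11-concentration series was applied to 1000 cells/well following a 4-hour attachment. Cultures ran 72 hours before ATP luminescence detection by CellTiter-Glo.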

Experiment [4] is described as follows: HPAF-II Cancer Cell Toxicity qHTS against the NCATS CANVASS Library (AID 1347346). Also: nearly all actives have a fitted effect of over 55% in size. As to conditions: HPAF-II viability, CellTiter-Glo ATP luminescence, 72 h; series mostly up to 38.3 µM. An outline of the steps: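 Using 1000 HPAF-II cells per well, we titrated compounds over 11 concentrations for 72 h at 37 degrees C/5% CO2, with bortezomib as control. Cell survival was quantified by CellTiter-Glo luminescence.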

A short description of experiment [5]: UWB1.289 Cancer Cell Toxicity qHTS against the NCATS CANVASS Library (AID 1347347). Also: nearly all actives have a fitted effect of over 60% in size. The note with it: UWB1.289 viability, CellTiter-Glo luminescence, 72 h; series mostly up to 38.3 µM. An outline of the steps:
as §1

A short description of experiment [6]: OV-SAHO Cancer Cell Toxicity qHTS against the NCATS CANVASS Library (AID 1347348). Also: nearly all actives have a fitted effect of over 55% in size. The note with it: OV-SAHO viability, CellTiter-Glo luminescence, 72 h; series mostly up to 38.3 µM. An outline of the steps:
as §1

Experiment [7] can be described thus: Panc-1005 Cancer Cell Toxicity qHTS against the NCATS CANVASS Library (AID 1347349). Also: nearly all actives have a fitted effect of over 60% in size. As to conditions: Panc-1005 viability, CellTiter-Glo luminescence, 72 h; series mostly up to 38.3 µM. Summed up:
as §1

Experiment [8] in a line: SW1088 Cancer Cell Toxicity qHTS against the NCATS CANVASS Library (AID 1347350). Also: nearly all actives have a fitted effect of over 75% in size. The note with it: SW1088 viability, CellTiter-Glo luminescence, 72 h; series mostly up to 76 µM. Summed up: as §1
A short description of experiment [9]: U-118MG Cancer Cell Toxicity qHTS against the NCATS CANVASS Library (AID 1347351). As to conditions: U-118MG viability, CellTiter-Glo luminescence, 72 h; series mostly up to 76 µM. An outline of the steps: as §1
Experiment [10] in a line: Tertiary RLuc qRT-PCR qHTS assay for Zika virus inhibitors (AID 1347169). Also: top concentration of the series differs between compounds; nearly all actives have a fitted effect of over 55% in size. As to conditions: infected Vero cells, reporter luminescence, 48-72 h; series mostly up to 45.9 µM. An outline of the steps: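 Orthogonal cell-based readout: luminescence measured 1-1.5 hrs after adding live-cell Renilla substrate to Vero cells that had been infected with ZIKV-RLuc (MOI 1-2) post-compound, incubated 48-72 hrs at 37 degrees C.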
(Real-time PCR tracks product formation cycle by cycle.)

Each structure is given as a SMILES string. Inconclusive results are not listed. Entries that show only a call come without a potency. Activity calls are given as the source filed them. Calls follow the shape of the dose curve; as a rule, active = well fitted curve in the direction sought with a large enough effect; inconclusive = small, poorly fitted or top-dose-only effect, or another doubt; inactive = no such curve, though single readings can be large; an effect the other way counts as inactive or inconclusive. Where a SMILES comes first, the peptide text is derived from it.

Turning to `CN1CCCC1Cc1c[nH]c2ccc(CCS(=O)(=O)c3ccccc3)cc12` (stereo not drawn), the Potency entry in [1] and in experiment [2] was “inactive” throughout.
Regarding `CC(C)c1ccc2c(c1)CCC1[C@](C)(C(=O)O)CCC[C@]21C` (stereo partly drawn), the results for the Potency in experiment [1] and in experiment [2] were 20 µM (active) and 12.4 µM (active), respectively. The call in experiment [3], in experiment [4], in experiment [5], in experiment [6], in [7] and in experiment [9] was inactive. For the same compound, the Potency entry in experiment [8] is “inactive”.
In the case of `CC(=O)NC(Cc1ccccc1)C(=O)NC(C(=O)O)C(C)C` (stereo not drawn) (Ac-Phe-Val-OH; configuration not given here), the Potency result in experiment [1] and in experiment [2] was “inactive” each time.
Consider `C=C1CC[C@H]2[C@@](C)(CCC(O)[C@@]2(C)CO)[C@@H]1/C=C/C(=C\C(=O)O)C(=O)O` (stereo partly drawn), for which the Potency result in [2] was “inactive”.
Regarding `COc1ccc(Oc2c(Cl)cnn(C3c4ccccc4-c4ccccc43)c2=O)cc1`, the Potency entry in experiment [1] and in experiment [2] was “inactive” each time.
In the case of `CC(=O)OCC(Cc1ccccc1)NC(=O)C(Cc1ccccc1)NC(=O)c1ccccc1` (stereo not drawn), the Potency result in experiment [1] and in experiment [2] was “inactive” each time.
For the compound `CC(=O)OC(C)(C)/C=C/C(=O)[C@](C)(O)C1[C@H](O)C[C@@]2(C)[C@@H]3CC=C4[C@@H](C[C@H](O[C@@H]5O[C@H](CO)[C@@H](O)[C@H](O)[C@H]5O)C(=O)C4(C)C)[C@]3(C)C(=O)C[C@]12C` (stereo partly drawn), the Potency entry in [1] and in experiment [2] was “inactive” each time.
Turning to `COc1cc(/C=C/C(=O)OC[C@H]2O[C@@H](OC3OC=C(C(=O)O)C4C(O)CC(C)(O)C34)[C@H](O)[C@@H](O)[C@@H]2O)cc(OC)c1O` (stereo partly drawn), the Potency result in [1] and in experiment [2] was “inactive” in each case.
As to `O=C(O)CC1CCC(c2ccc(NC(=O)c3nnc(Nc4ccc(F)c(F)c4)o3)cc2)CC1` (stereo not drawn), the Potency in experiment [1] and in [2] was 14.1 µM (active) each time.
Take `C=C1Cc2c(Cl)cc3[nH]c4c5c3c2[C@@]2(O)[C@@H]1C[C@@H]2C(C)(C)O[C@H]5C1CC[C@@]2(O)[C@@]35O[C@@H]3[C@H]3OC(C)(C)[C@H]3O[C@H]5CC[C@]2(C)[C@@]41C` (stereo partly drawn): the Potency result in experiment [2] is “inactive”.
The same measure, in the same setting: with `O=C(Cn1c2ccccc2c2nc3n(c(=O)c21)CCS3)N1CCCC1` the entry was “inactive”; with `CC(C)(O)C1CC=C(C(=O)OC[C@H]2O[C@@H](OC(=O)C3=CCC(C(C)(C)O)CC3)[C@H](O)[C@@H](O)[C@@H]2O)CC1` (stereo partly drawn), “inactive”.
Still for that read-out and setting: with `C=C1C[C@@]2(O)O[C@@]3(C[C@H]2C(C)C)[C@@H](C)CC[C@@H]13` the entry was “inactive”; with `COc1c(C)c(OCC=C(C)C)cc2c1COC2=O`, “inactive”.
In the case of `CC1(C)CCC[C@]2(C)C1CC=C(CO)[C@H]2CC/C(=C/CO)CO` (stereo partly drawn), the Potency entry in experiment [2] was “inactive”.
For `CC(CNS(=O)(=O)C(C)C)c1ccc(-c2ccc(C#N)cc2)cc1` (stereo not drawn), in experiment [2], the Potency result is “inactive”.
On to `CC1=C2C(=O)C=C(CO)C2C2OC(=O)C(CS(=O)(=O)O)C2C(OC(=O)Cc2ccc(O)cc2)C1` (stereo not drawn), for which the Potency entry in experiment [2] was “inactive”.
The same measure, in the same setting: with `C/C1=C\CC[C@]2(C)O[C@H]2C(=O)c2c(C)coc2C1` the entry was “inactive”; with `C[C@@H]1O[C@@H](O[C@H]2[C@@H]3C=CO[C@@H](O[C@@H]4O[C@H](CO)[C@@H](O)[C@H](O)[C@H]4O)[C@@H]3[C@@]3(CO)O[C@@H]23)[C@H](OC(=O)/C=C/c2ccc(O)cc2)[C@H](O)[C@H]1O`, “inactive”; with `C[C@H]1CC[C@@]2(OC1)O[C@H]1CC3C4CC[C@H]5C[C@@H](O[C@@H]6O[C@H](CO)[C@H](O[C@@H]7O[C@H](CO)[C@@H](O)[C@H](O[C@@H]8OC[C@@H](O)[C@H](O)[C@H]8O)[C@H]7O[C@@H]7O[C@H](CO)[C@@H](O)[C@H](O)[C@H]7O)[C@H](O)[C@H]6O)[C@H](O)C[C@]5(C)C4=CC(=O)[C@]3(C)[C@H]1[C@@H]2C` (stereo partly drawn), “inactive”.
Still for that read-out and setting: as for `COC(=O)c1ccccc1O[C@@H]1O[C@H](CO[C@@H]2OC[C@@H](O)[C@H](O)[C@H]2O)[C@@H](O)[C@H](O)[C@H]1O`, the entry is “inactive”; as for `CC(C)[C@@H](C(=O)O)N1Cc2c(cc(O)c3c2O[C@]2(C3)[C@H](C)CCC3C(C)(C)[C@H](O)[C@H](O)C[C@@]32C)C1=O` (stereo partly drawn), 7.94 µM (active).
On the same count and under the same terms, with `O=C(OCC1=C[C@@H](O)[C@@H]2C=CO[C@@H](O[C@@H]3O[C@H](CO)[C@@H](O)[C@H](O)[C@H]3O)[C@H]12)c1ccc(O)cc1` the entry was “inactive”; with `C/C(=C\C(=O)C(C)C1CCC2C3=C(CCC21C)C1(C)CCC(=O)C(C)(C)C1(O)CC3)C(C)(C)O` (stereo not drawn), 14.1 µM (active); with `C=C1CC[C@@H]2[C@](C)(CO)[C@H](O[C@@H]3O[C@H](CO)[C@@H](O)[C@H](O)[C@H]3O)CC[C@@]2(C)[C@@H]1C/C=C1/C(=O)OC[C@H]1O`, “inactive”.
Regarding `CC(=O)C1CCC(=O)N1Cc1ccccc1` (stereo not drawn), the Potency result in experiment [2] was “inactive”.
Still for that read-out and setting: with `O=C(/C=C/c1ccc(O)c(O)c1)OC[C@H]1O[C@@H](OC2CCCCC2O)[C@H](O)[C@@H](O)[C@@H]1O` (stereo partly drawn) the entry was “inactive”; with `Cc1occc1C(=O)n1ccnc1`, “inactive”.
As to `CC/C=C/C(O)C(O)C1=C(C)C(=O)C2(O1)C(=O)NC(OC)(C(=O)c1ccccc1)C2O` (stereo not drawn), the Potency result in [2] was “inactive”.
Same read-out and setting: with `C=C1CC[C@]2(C(=O)O[C@@H]3O[C@H](CO)[C@@H](O)[C@H](O)[C@H]3O)CC[C@]3(C)C(=CCC4[C@@]5(C)C[C@H](O)[C@@H](O[C@@H]6O[C@H](C(=O)O)[C@@H](O)[C@H](O)[C@H]6O)[C@](C)(C=O)C5CC[C@]43C)C2C1` (stereo partly drawn) the entry was “inactive”; with `CC1C2=CC(=O)OC2(O)CC2C1CCC1C(C)(C)CCC(O)C21C` (stereo not drawn), “inactive”.
With `CC(=O)O[C@@H]1C(O)C[C@@]2(C)C(CC[C@@H](C)C23Cc2c(O)cc4c(c2O3)CNC4=O)C1(C)C` (stereo partly drawn), in experiment [2], the Potency entry is “inactive”.
Still for that read-out and setting: as for `C[C@@H]1CC[C@]2(C(=O)O)CC[C@]3(C)C(=CCC4[C@@]5(C)C[C@@H](O)[C@H](O)[C@@](C)(CO)C5CC[C@]43C)C2[C@H]1C` (stereo partly drawn), the entry is “inactive”.
Regarding `CC1=C2C(=O)C=C(CO)C2[C@H]2OC(=O)[C@H](C)[C@@H]2[C@@H](OC(=O)Cc2ccc(O)cc2)C1` (stereo partly drawn), the Potency result in experiment [2] is “inactive”.
`CO[C@H]1c2cc(C(C)C)c(O)c(O)c2[C@@]23CCCC(C)(C)C2[C@@H]1OC3=O` (stereo partly drawn): the Potency result in [2] and in experiment [10] was “inactive” each time.
In the case of `CC(C(=O)Nc1cc(C#N)ccc1CCCC(=O)O)c1ccc(F)c2ccccc12` (stereo not drawn), the Potency entry in experiment [2] was “inactive”.
Still for that read-out and setting: as for `COc1ccc(-n2c(=O)[nH]c3cc(C(=O)NCc4ccc(Cl)cc4)sc3c2=O)nc1OC`, the entry is “inactive”.

Source of the values: PubChem BioAssay (NCATS).
